Screens: PubChem BioAssay, National Center for Advancing Translational Sciences (NCATS)
A selection: hits, their analogues and other compounds. The true share with any hit is near 6.4%.
KinaseGlo FLuc – Counterscreen for Luciferase (Kinase-Glo TM) Inhibition; Luciferin 4-monooxygenase (Photuris pensylvanica), Q27757; Kinase-Glo luciferase, ATP luminescence, 8 min; Potency, µM (highest dose often 38.3 µM), for the others: at the highest dose activity change, negative = inhibition, most hits filed as inhibitors; hit rate 0.28% among 200,000; AID 1379, 2008; note: nearly all actives have a fitted effect of over 60% in size
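Substrate mix (final 50 mM imidazole pH 7.2, 50 mM KCl, 7 mM MgCl2, 10 uM ATP, 0.01% Tween 20, 0.05% BSA) plus pin-tool compound, then Kinase-Glo detection mix; 8 min ambient, luminescence read.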
VP16 counter – VP16 counterscreen qHTS for inhibitors of ROR gamma transcriptional activity; AID 2546, 2010; Drosophila S2 Gal4-VP16 UAS-luciferase, luminescence, 20 h; hit rate 3.5% among 310,000; Potency, µM (highest dose often 53.6 µM), without a hit: at the top dose activity, negative = inhibition, usual class: inhibitors;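 note: Gal4-VP16 expression switched on by copper sulfate through the metallothionein promoter; nearly all actives have a fitted effect of over 50% in size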
RORgamma inh – qHTS for inhibitors of ROR gamma transcriptional activity. Nuclear receptor ROR-gamma (Mus musculus), P51450. Drosophila S2 Gal4-RORgamma UAS-luciferase reporter, 20 h. Potency, µM (highest dose often 53.6 µM), inactives show at the highest dose activity change, negative = inhibition, actives largely listed as inhibitors. hit rate 5.4% among 310,000. AID 2551, 2010; note: nearly all actives have a fitted effect of over 60% in size
Target sequence (P51450 whole entry, looked up, the tested form may be a part): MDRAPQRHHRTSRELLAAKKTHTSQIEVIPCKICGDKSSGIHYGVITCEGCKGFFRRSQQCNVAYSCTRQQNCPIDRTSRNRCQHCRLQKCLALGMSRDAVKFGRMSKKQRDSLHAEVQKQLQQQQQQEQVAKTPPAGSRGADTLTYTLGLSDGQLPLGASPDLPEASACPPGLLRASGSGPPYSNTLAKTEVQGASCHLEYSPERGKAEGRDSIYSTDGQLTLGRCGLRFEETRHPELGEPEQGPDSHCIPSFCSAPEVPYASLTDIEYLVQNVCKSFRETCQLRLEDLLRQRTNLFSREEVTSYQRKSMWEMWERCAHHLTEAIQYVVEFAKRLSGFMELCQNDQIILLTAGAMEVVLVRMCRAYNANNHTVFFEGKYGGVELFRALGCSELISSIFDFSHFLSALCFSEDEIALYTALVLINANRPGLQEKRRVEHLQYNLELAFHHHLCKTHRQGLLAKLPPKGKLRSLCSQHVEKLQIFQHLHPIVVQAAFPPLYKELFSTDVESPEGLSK
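ROR gamma transcriptional activity was tracked as Gal4-UAS luciferase output in stably transfected Drosophila Schneider cells, with compound added 1 hr before 700 uM copper sulfate induction and a 20 hr ambient-temperature incubation.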
The depositor's hits bear a star; ? = inconclusive; nt = not tested or not shown; [ ] = dose if it differs, or a comment. Calls come from the whole dose curve; as a rule, active = well fitted curve in the direction sought with a large enough effect; inconclusive = small, poorly fitted or top-dose-only effect, or another doubt; inactive = no such curve, though single readings can be large; an effect the other way counts as inactive or inconclusive. % is set by controls: 0 for no effect and ±100 for the full control effect; potency is the fitted concentration of half-maximal effect.

SMILES	KinaseGlo FLuc	VP16 counter	RORgamma inh
O=C(OCC(=O)N1CCCC1)c1c2c(nc3ccccc13)CCCCC2	2.1%	-1.0%	-16.3%
C/C(=N/Nc1nc(C)cc(C)n1)c1ccc(Br)cc1	nt	7.94µM*	7.94µM*
CC[C@H](C)[C@H](NC(=O)[C@H](CC(C)C)NC(=O)[C@@H](N)CO)C(=O)NCC(=O)N[C@@H](CCCCN)C(=O)N[C@H](C(=O)O)C(C)C	nt	-5.3%	2.7%
CCCNC(=O)COc1ccccc1[N+](=O)[O-]	nt	?	15.7%
C=C(C)C(=O)Nc1cccc(C2=NOC3(C2)C[C@H](C(N)=O)N(C(=O)c2ccccc2C(=O)c2ccccc2)C3)c1 (stereo not given in full)	nt	-13.2%	15.7%
CC[C@H](C)[C@H](NC(=O)[C@H](CCC(=O)O)NC(=O)[C@H](CC(N)=O)NC(=O)[C@@H](N)[C@@H](C)O)C(=O)N[C@H](C(=O)N[C@@H](CCC(=O)O)C(=O)N[C@@H](CCC(=O)O)C(=O)N[C@@H](CCC(N)=O)C(=O)N[C@@H](Cc1ccc(O)cc1)C(=O)N[C@H](C(=O)N1CCC[C@H]1C(=O)N[C@@H](CCC(N)=O)C(=O)N[C@@H](CO)C(=O)N[C@@H](CC(C)C)C(=O)N[C@@H](C)C(=O)N[C@H](C(=O)N[C@@H](CC(C)C)C(=O)N[C@@H](CCC(=O)O)C(=O)N[C@@H](CO)C(=O)N[C@H](C(=O)N[C@@H](Cc1ccccc1)C(=O)N[C@@H](CCC(N)=O)C(=O)N[C@@H](CCC(=O)O)C(=O)N[C@@H](CC(C)C)C(=O)NCC(=O)N[C@@H](CCCCN)C(=O)N[C@@H](CC(C)C)C(=O)N[C@H](C(=O)NCC(=O)N1CCC[C@H]1C(=O)N[C@@H](CC(N)=O)C(=O)N[C@@H](CO)C(=O)N[C@@H](CCC(N)=O)C(=O)O)[C@@H](C)O)C(C)C)[C@@H](C)O)[C@@H](C)O)C(C)C	nt	-3.5%	3.0%
S=C(NCc1cccnc1)Nc1ccc(Cl)cc1	-2.2%	2.3%	-10.0%
O=C(N/N=C/c1ccc2c(c1)OCCO2)c1ccncc1	nt	0.1%	-4.3%
CC(C)(C)n1nnnc1C(c1ccc(Cl)cc1)N(Cc1cccnc1)Cc1ccco1 (stereo not given)	2.9%	-3.0%	?
Cc1ccc(NC(=O)C2CC(=O)N/C(=N/NC(=O)c3ccc(C)cc3)S2)cc1 (stereo not given)	-2.5%	10µM*	2.24µM*
C=CCOC(=O)C(C(=O)CC)C(NC(=O)OC)c1ccc(F)cc1 (stereo not given)	nt	-6.9%[10 µM]	9.7%[10 µM]
Cc1ccc(/C=N/N2CCN(Cc3ccccc3)CC2)s1	-2.2%	-14.9%	43.1%
COc1ccc(NC(=O)CCNC(=O)c2ccccc2Cl)cc1OC	nt	11.1%	-4.5%
Cc1cc(C)cc(NS(=O)(=O)c2ccc(NC(=S)NC(=O)c3cccs3)cc2)c1	2.3%	1µM*	0.794µM*
CS(=O)(=O)c1ccc(C(=O)OCc2nnc(-c3ccccc3)o2)cc1[N+](=O)[O-]	-1.9%	12.6µM*	15.8µM*
CC1=C(/C=C\C(=O)O)C(C)(C)CCC1	-4.2%[7.66 µM]	nt	nt
CCc1ccc2[nH]c(C(=O)Nc3ccc(Br)c(C)n3)cc2c1	nt	-11.0%	2.5%
Cc1ccc(O)c(-c2cc(-c3cccc(Br)c3)n[nH]2)c1	-2.5%	-17.4%	-2.1%
COC(=O)c1ccc(NC(=S)Nc2ccccn2)cc1	0.1%	1µM*	1µM*
CN(C)CCNC(=O)/C=C/c1cn(-c2ccccc2)nc1-c1cc2ccccc2oc1=O	-0.2%	7.8%	?
CN1CCc2cc3c(cc2C(=O)Cc2ccc4c(c2C1)OCO4)OCO3	1.8%	-6.7%	-17.0%
O=C(Cc1ccc(F)cc1)Nc1nc(-c2ccc(F)cc2)cs1	nt	-22.2%	-3.5%
CCCCCCCCCCCCCCCC[N+](C)(C)CC	nt	-23.2%	-28.1%
COc1ccc2[nH]c(C)c(CCNC(=S)Nc3cc(C)cc(C)c3)c2c1	-3.7%	11.2µM*	2.24µM*
O=C(C1CCN(Cc2ccc(F)cc2)CC1)N(CCc1ccccc1)Cc1ccccc1	9.3%	7.3%	35.4%
SMILES	KinaseGlo FLuc	VP16 counter	RORgamma inh
COc1cc2cc(C(=O)N3CCOCC3)cc(-c3ccc(C)cc3)c2cc1OC	nt	8.91µM*	?
COc1ccc(Nc2nnc(Cc3ccncc3)c3ccccc23)c(OC)c1	nt	-1.1%	13.3%
CC(=O)OC[C@@H]1O[C@H](C/C=N\OC[C@@H](O)COCc2ccco2)C=C[C@@H]1OC(C)=O	nt	-12.6%[10 µM]	31.0%[10 µM]
CSCC[C@H](NC(=O)[C@H](CC(C)C)NC(=O)CNC(=O)[C@H](Cc1ccc(O)cc1)NC(=O)[C@H](Cc1ccccc1)NC(=O)[C@H](CCC(N)=O)NC(=O)[C@H](CCC(N)=O)NC(=O)[C@@H]1CCCN1C(=O)[C@H](CCCCN)NC(=O)[C@@H]1CCCN1C(=O)[C@@H](N)CCCN=C(N)N)C(N)=O	nt	-3.1%	8.9%
O=C(Nc1ccc(N2CCOCC2)c(Cl)c1)c1ccccc1F	3.4%	?	8.8%
COC(=O)C1=C(C)NC(=S)N(C(C)=O)C1c1ccccc1 (stereo not given)	7.7%	?	?
Clc1cccc(Nc2nnc(-c3ccccc3)c3ccccc23)c1	-2.9%	5.4%	-31.4%
CCOc1cccc(/C=C/c2ccc3cccc(O)c3n2)c1O	nt	?	3.55µM*
COc1cc(NC(=O)COc2cc(O)c3c(c2)OC(C)(C)CC3=O)cc(OC)c1OC	nt	2.51µM*	?
CCn1c(C(O)c2ccccc2)nc2ccccc21 (stereo not given)	-2.1%	8.2%	-32.6%
Cc1cc(F)ccc1NS(=O)(=O)c1c(C(=O)N2CCOCC2)c(C)n(C)c1C	nt	-14.8%	-8.0%
COc1ccc(C(=O)Nc2nnc(-c3ccccc3)o2)cc1OC	1.1%	1µM*	0.562µM*
[O-]/C(=C(\C(=S)Nc1cccc2ccccc12)[n+]1ccccc1)c1cccs1	2.0%	7.8%[10 µM]	?
CC(C)C(NS(=O)(=O)c1ccc2c(c1)OCCCO2)C(=O)O (stereo not given)	-2.0%	-4.2%	12.1%
CCOc1ccc2nc(N/C(N)=N/C(=S)Nc3ccc(C)c(C)c3)nc(C)c2c1	-1.2%	?	1.78µM*
Cc1ccc(-n2c(CSc3nc(C)cc(C)n3)n[nH]c2=S)cc1	-1.0%	-13.3%	14.1µM*
CC(C)(C)c1ccc(-c2noc(C(=O)NN)n2)cc1	nt	-27.7%	10µM*
S=c1nc(-c2ccc(Br)cc2)[nH]c2ccccc12	nt	-4.0%	?
Cc1ccc(C)c(N2CC(C(=O)Nc3nccs3)CC2=O)c1 (stereo not given)	nt	4.3%	-0.1%
O=c1cc(-c2ccccc2)[nH]n1-c1nc2ccccc2s1	1.4%	?	8.91µM*
Cc1ccc2c(c1)nnn2C1CCN(S(=O)(=O)c2ccc(C(=O)N3C(C)CCCC3C)cc2)CC1 (stereo not given)	1.7%	15.8µM*	?
C=CCN(Cc1nc(-c2ccccc2)no1)C(=O)c1ccc2c(c1)OCO2	nt	2.7%	8.3%
O=C(c1ccco1)N1CCN(C(=O)c2ccccc2NS(=O)(=O)c2ccc(F)cc2)CC1	nt	-1.9%	11.7%
C#CCCCO/N=C1/C[C@@H](O)[C@@H](O)[C@@H]2[C@@H]3C(=O)N(C[C@@H]4CCCO4)C(=O)[C@H]3CC[C@H]12	nt	7.1%[10 µM]	-1.4%[10 µM]
O=C(CSc1nnc(-c2ccccn2)o1)Nc1ccccc1F	nt	?	-25.0%
SMILES	KinaseGlo FLuc	VP16 counter	RORgamma inh
CC(=O)NNc1nc(-c2ccc(C)cc2)cs1	-1.4%	27.2%	-8.6%
Cc1cccc(C)c1Nc1oc(-c2ccccc2)nc1-c1ccccc1F	-4.4%	1.5%	7.4%
Clc1ccc(CSc2nnc(Cn3cnc4ccccc43)o2)cc1	-2.5%	15.8µM*	5.9%
COc1ccc(C(=O)N2CCOC2CNC(=O)C(=O)NCCc2ccc(OC)c(OC)c2)cc1 (stereo not given)	nt	-1.5%	-20.9%
Cc1cccc(C2(c3cccc(C)c3)CC2C(=O)Nc2ccc([N+](=O)[O-])cc2O)c1 (stereo not given)	-2.2%	11.2µM*	-104.2%
CCCc1nnc(NC(=O)CCC(=O)Nc2ccc(Br)cc2)s1	nt	-0.4%	-3.2%
Cc1onc(-c2ccccc2)c1C(=O)N/N=C/C=C/c1ccccc1	nt	3.16µM*	2.24µM*
Cc1ccc(NC(=S)N/N=C/c2c(C)[nH]c3ccccc23)cc1	4.9%	3.98µM*	2µM*
CN(C)c1ccc(C(C(=O)NC2CCCCC2)N(Cc2ccco2)C(=O)c2snc(C(N)=O)c2N)cc1 (stereo not given)	nt	3.0%	22.9%
CN(NS(C)(=O)=O)c1ncc(C(F)(F)F)cc1Cl	-2.9%	?	11.2µM*
